# From PubChem BioAssay
# LASV entry inh: inhibitors of Lassa virus binding or cell entry; 1.2% of 300,000 active; Lassa virus pseudotype entry inhibition, cell reporter; Potency, µM (highest dose often 37.9 µM), for the others: at the highest dose activity change, negative = inhibition, usual class: inhibitors; calls by dose curve; tested in HEK293 cells; note: potency is the fitted concentration of half-maximal effect; % is set by controls: 0 for no effect and ±100 for the full control effect; nearly all actives have a fitted effect of over 50% in size
# HCMV inh: blocks human cytomegalovirus replication | HFF cells, HCMV-luciferase reporter, 72 h; active compounds read low | activity change, negative = inhibition, % at 57.5 µM | 4.5% of 410,000 active | AID 1259415; in the data active = activity change below about -60%; inconclusive = no clear call, values can overlap the other calls; inactive = above about -39%; note: % is set by controls: 0 for no effect and ±100 for the full control effect
#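 HFF cells seeded 16 h at 37C, treated with compounds, infected with luciferase-reporter HCMV at MOI 1 PFU/cell; luciferase read at 72 h post infection, normalized to buffer-only and Salinomycin controls.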
# SARS PLpro yeast: inhibitors of SARS-CoV papain-like protease in yeast. 0.19% of 330,000 active. S. cerevisiae expressing SARS-CoV PLpro, growth rescue. Potency, µM (series often up to 32.9 µM), inactives show at the top dose activity, positive = growth rescue, hits mostly activators; calls by dose curve; note: potency is the fitted concentration of half-maximal effect; 0% is about no effect; nearly all actives have a fitted effect of over 55% in size
# FMDV inh: foot and mouth disease virus antiviral activity. FMDV antiviral cell-based qHTS. Potency, µM (doses to about 57.9 µM), without a hit: at the highest dose activity change, negative = inhibition, usual class: inhibitors. 1.2% of 410,000 active; calls by dose curve; tested in HEK293T cells; note: read-out not given here; potency is the fitted concentration of half-maximal effect; % is set by controls: 0 for no effect and ±100 for the full control effect; nearly all actives have a fitted effect of over 45% in size
# MARV entry inh: inhibitors of Marburg virus binding or cell entry; Potency, µM (doses to about 37.8 µM), for inactives: at the top dose activity change, negative = inhibition, usual class: inhibitors; 1.8% of 300,000 active; Marburg virus pseudotyped entry inhibition, cell reporter; calls by dose curve; tested in HEK293 cells; note: potency is the fitted concentration of half-maximal effect; % is set by controls: 0 for no effect and ±100 for the full control effect
# HCV inh: blocks hepatitis C virus. 3.4% of 340,000 active. Potency, µM (titrated, usually from 41.8 µM), without a hit: at the top dose activity change, negative = inhibition, hits mostly inhibitors. Huh7.5.1 HCVcc-Cre infection, luciferase reporter, 44 h. AID 651820; active = well fitted inhibition curve with a large enough effect; inconclusive = small, poorly fitted or top-dose-only effect, or another doubt; inactive = no such curve, though single readings can be large or run the other way; note: potency is the fitted concentration of half-maximal effect; % is set by controls: 0 for no effect and ±100 for the full control effect
#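 HCVcc-Cre virus at an moi near 0.5 was added right after compound to cells cultured 4 h from seeding (1,000 cells/well). Luciferase activity was determined 44 h later, 15 min after substrate addition at RT.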
# The depositor's hits bear a star; ? = inconclusive; . = no result given; [ ] = dose if it differs, or a comment. Sampled rows, rich in hits. Any-hit rate of the full collection: about 8%.
SMILES,LASV entry inh,HCMV inh,SARS PLpro yeast,FMDV inh,MARV entry inh,HCV inh
COCCOC(=O)C1=C(C)NC(=O)NC1c1cn(-c2ccccc2)nc1-c1ccccc1 (stereo not given),-26%[46.1 µM],-9,.,23%,?,.
CCS(=O)(=O)C(=C1Nc2ccccc2N1)S(=O)(=O)CC,9%,-98*,6%,-25%,13%[46.1 µM],-14%
Cc1cccc(NC(=O)CSCC(=O)Nc2ccccc2N2CCCCC2)c1,?,-38,.,-18%,11µM*,?
O=[N+]([O-])c1ccc(C[n+]2cccc3c4ccccc4ccc32)cc1,.,-81*,-2%,-29%,.,-29%
COc1ccc(NS(=O)(=O)c2cc(OC)ccc2OC)cc1,-1%,-17,.,70%,-22%,-18%
COC(=O)[C@@H]1CCCN1C(=O)c1c(OC)cc(=O)n2c1CCN(Cc1ccc3c(c1)OCCO3)CC2,.,.,.,-6%,.,.
CC(=CC[Si](C)(C)C)CCC=O,?,.,.,.,-25%[14.2 µM],.
CCOc1ccc(C(=O)Nc2ccc3nn(-c4ccc(OC)c(Cl)c4)nc3c2)cc1,7%[46.1 µM],-3,.,-10%,.,.
CC(C)(C)c1cc(NC(=O)CCl)n(-c2ccccc2)n1,?,?,-3%,?,?,?
CCCN(C(=O)Cn1c(=O)oc2cc(Cl)ccc21)c1ccc(C(C)C)cc1,-19%[46.1 µM],-29,.,-12%,-8%[46.1 µM],.
COc1ccc(-c2nc(SCC(=O)NCCCc3ccccc3)n[nH]2)cc1,?,-67*,.,-10%,.,.
O=C(OCC1OC2C(Oc3nc(=O)ccn32)C1O)c1ccccc1 (stereo not given),5%,7,5%,19%,-6%,6%
CN(c1ccccc1)S(=O)(=O)c1cccc(NC(=O)CSc2ncn[nH]2)c1,?,-68*,-2%,35µM*,?,?
O=C(CSc1nc2nc(-c3cccs3)cc(C(F)(F)F)c2c(=O)[nH]1)Nc1ccc(F)c(F)c1,?,-97*,0%,?,?,?
CCCCNC(=O)Cn1c(=O)cc(C)c2c(C)nn(-c3cccc(Cl)c3C)c21,?,15,.,11%,.,.
Cc1ccccc1CS(=O)(=O)Cc1ccc(C(=O)NCCc2ccc(Cl)cc2)o1,?,0,.,28µM*,.,.
Cc1ccc(C(C(=O)NCc2ccc(F)cc2)N(Cc2ccco2)C(=O)c2snc(C(N)=O)c2N)o1 (stereo not given),?,-81*,-1%,18%,?,?
S=C(NCc1cccnc1)Nc1ccc(Oc2ccc(Cl)cc2)cc1,-5%,-61*,0%,0%,?,?
Cc1nn(-c2ccc(N3CCCCC3)nn2)c(C)c1CCC(=O)NCc1ccc(OC(C)C)cc1,?,-37,.,-10%,.,.
Cc1ccc(C)c(-n2sc3ccc(F)cc3c2=O)c1,.,-87*,2%,?,.,?
Nc1c(C(=O)Nc2cccc(C(=O)O)c2)sc2nc3c(cc12)CCCC3,3.2µM*,95,1%,6.3µM*,?,4%
CCCCCn1c2nc3ccccc3nc2c2c(=O)n(CC(C)C)cnc21,-1%,.,-2%,-18%,3%[46.1 µM],23%
COc1cccc(/C=C2\SC(=S)N(CCCC(=O)N3CCCCC3)C2=O)c1,.,-20,-5%,-15%,.,13µM*
Cc1ccc(-c2csc(NC(=O)CSc3nc4ccccc4c(=O)n3CCCN(C)C)n2)cc1,?,24,-1%,2%,?,1.4µM*
O=C(NCC1Cc2cccc(-c3cccnc3)c2O1)c1ccc2cc[nH]c2c1 (stereo not given),.,.,.,1%,.,.
CCOc1ccc(-n2c(SCc3nc(-c4ccc(OC)cc4)no3)nnc2-c2ccncc2)cc1,-13%[46.1 µM],-14,.,?,-20%[46.1 µM],.
Cn1nc(-c2ccccc2F)c2cc(C(=O)NCc3cccc(Cl)c3)sc21,?,-32,.,-22%,?,.
O=C(CCCN1CCC(O)(c2cccc(C(F)(F)F)c2)CC1)c1ccc(F)cc1,?,66,.,-20%,11µM*,?
COc1ccc(OCC(=O)N2CCN(S(=O)(=O)c3ccc(Cl)s3)CC2)cc1,.,19,7%,-24%,.,2%
